# Experimental data reported in PubChem BioAssay AID504537 (National Center for Advancing Translational Sciences (NCATS), 2011).
# Inconclusive results are not listed. The source made the active and inactive calls. How the calls were made is not given here.
# Target: Histone-lysine N-methyltransferase 2A (Homo sapiens) (UniProt Q03164)
# Assay: Inhibitor SAR for Compounds Targeting the Menin-MLL Interaction in MLL Related Leukemias: Competition With Fluorescein Labeled MLL-derived Peptide
# Conditions: Menin-MLL fluorescein peptide fluorescence polarization competition
# From the text: qHTS Assay for Inhibitors Targeting the Menin-MLL Interaction in MLL Related Leukemias NIH Chemical Genomics Center [NCGC] NIH Molecular Libraries Probe Centers Network [MLPCN] MLPCN Grant: MH084875-01A1 Assay Submitter (PI): Jolanta Grembecka, Tomasz Cierpicki, University of Virginia Translocations of the MLL (Mixed Lineage Leukemia) gene are frequently found in human leukemias affecting both children and adults. Fusion of MLL to one of more than 60 genes results in generation of oncogenic proteins upregulating Hox genes, which are vital to blood cell development. Patients harboring fusion of the MLL gene suffer from aggressive leukemias and respond poorly to available therapies. All of the oncogenic fusion proteins have a preserved N-terminal fragment of MLL that has been identified to interact with menin. It has been recently discovered that association with menin is critical to the leukemogenic activity of the MLL fusion oncoproteins. Selective targeting of the menin-MLL interaction could provide an attractive therapeutic approach to develop novel drugs for MLL-related leukemias. Small molecules blocking the menin-MLL interaction should reverse the oncogenic potential of MLL fusion proteins. We have developed and optimized a fluorescence polarization-based assay for the identification of Menin-MLL inhibitors. The assay was run employing two different MLL-derived peptides. The present assay uses a 12 amino acid peptide labeled with fluorescein at its N-terminus. This peptide consists of the menin high affinity binding motif from MLL and is potently bound by menin. Another peptide with a mutated sequence, labeled with Texas Red, was used in parallel as a less stringent screen for inhibitors. The present assay was run to characterize initial structure activity relationships.
# The Menin protein, the MLL-wild type (w.t.) derived peptide (N-terminal 12 amino acids), the MLL-derived peptide labeled with Texas Red and the MLL-w.t. peptide labeled with Fluorescein were kindly supplied by laboratory of Dr. Jolanta Grembecka, University of Virginia. All protein and peptide solutions were stored in single use aliquots at -80C. The Eu3+ Cyrptate-conjugated mouse monoclonal antibody anti-6 Histidine (Eu3+-AB) and the Streptavidin-XL665 conjugate (XL665) were purchased from Cisbio International (Bedford, MA). All antibody and XL665 conjugate solution stocks were stored in single use aliquots at -20C. The Buffer components for all assays were purchased from Sigma-Aldrich (St. Louis, MO) and Invitrogen (Carlsbad, CA). FP Assay Reagents: 1. FP reaction buffer: 50 mM Tris-HCl pH 7.5, 50 mM NaCl, 1mM DTT. Before use, 0.05% BSA is added. 2. Menin protein, MLL-w.t. labeled with fluorescein, MLL-mutant peptide labeled with texas red. Stored in singe use aliquots at -80C. 3. MLL-w.t. unlabeled peptide as positive control: 10 uM final in FP buffer. FP Assay Procedure: 1. Prepare Menin at 200 nM, MLL-w.t.-fluorescein at 25 nM, and MLL-mutant-texas red at 50 nM mixture in FP buffer. 2. Prepare Menin at 200 nM, MLL-w.t.-fluorescein at 25 nM, MLL-mutant-texas red at 50 nM, and 10 uM MLL-w.t. unlabeled mixture in FP buffer. 3. Prepare MLL-w.t.-fluorescein at 25 nM and MLL-mutant-texas red at 50 nM mixture in FP buffer. 3. Dispense 4 ul per well of reagent in step 1 in columns 2, 4 - 48 in a black 1536 well plate, dispense 4 ul per well of reagents from steps 2 and 3 in columns 1 and 3 respectively. Incubate plate at ambient for 15 minutes. 4. Transfer 23 nl per well of compound to plate and incubate at ambient for 1 hr. 5. Read fluorescence polarization for each label using the PerkinElmer Envision. Envision protocol for fluorescein: FITC FP Dual Enh Mirror, Excitation filter 480, Emission filter (1) P-pol 535, Emission filter (2) S-pol 535 Envision protocol for texas red: FP Dual Enh Mirror, Excitation filter 555, Emission filter (1) P-pol 632, Emission filter (2) S-pol 632
# Histone-lysine N-methyltransferase 2A (Homo sapiens), sequence (Q03164 whole entry, looked up): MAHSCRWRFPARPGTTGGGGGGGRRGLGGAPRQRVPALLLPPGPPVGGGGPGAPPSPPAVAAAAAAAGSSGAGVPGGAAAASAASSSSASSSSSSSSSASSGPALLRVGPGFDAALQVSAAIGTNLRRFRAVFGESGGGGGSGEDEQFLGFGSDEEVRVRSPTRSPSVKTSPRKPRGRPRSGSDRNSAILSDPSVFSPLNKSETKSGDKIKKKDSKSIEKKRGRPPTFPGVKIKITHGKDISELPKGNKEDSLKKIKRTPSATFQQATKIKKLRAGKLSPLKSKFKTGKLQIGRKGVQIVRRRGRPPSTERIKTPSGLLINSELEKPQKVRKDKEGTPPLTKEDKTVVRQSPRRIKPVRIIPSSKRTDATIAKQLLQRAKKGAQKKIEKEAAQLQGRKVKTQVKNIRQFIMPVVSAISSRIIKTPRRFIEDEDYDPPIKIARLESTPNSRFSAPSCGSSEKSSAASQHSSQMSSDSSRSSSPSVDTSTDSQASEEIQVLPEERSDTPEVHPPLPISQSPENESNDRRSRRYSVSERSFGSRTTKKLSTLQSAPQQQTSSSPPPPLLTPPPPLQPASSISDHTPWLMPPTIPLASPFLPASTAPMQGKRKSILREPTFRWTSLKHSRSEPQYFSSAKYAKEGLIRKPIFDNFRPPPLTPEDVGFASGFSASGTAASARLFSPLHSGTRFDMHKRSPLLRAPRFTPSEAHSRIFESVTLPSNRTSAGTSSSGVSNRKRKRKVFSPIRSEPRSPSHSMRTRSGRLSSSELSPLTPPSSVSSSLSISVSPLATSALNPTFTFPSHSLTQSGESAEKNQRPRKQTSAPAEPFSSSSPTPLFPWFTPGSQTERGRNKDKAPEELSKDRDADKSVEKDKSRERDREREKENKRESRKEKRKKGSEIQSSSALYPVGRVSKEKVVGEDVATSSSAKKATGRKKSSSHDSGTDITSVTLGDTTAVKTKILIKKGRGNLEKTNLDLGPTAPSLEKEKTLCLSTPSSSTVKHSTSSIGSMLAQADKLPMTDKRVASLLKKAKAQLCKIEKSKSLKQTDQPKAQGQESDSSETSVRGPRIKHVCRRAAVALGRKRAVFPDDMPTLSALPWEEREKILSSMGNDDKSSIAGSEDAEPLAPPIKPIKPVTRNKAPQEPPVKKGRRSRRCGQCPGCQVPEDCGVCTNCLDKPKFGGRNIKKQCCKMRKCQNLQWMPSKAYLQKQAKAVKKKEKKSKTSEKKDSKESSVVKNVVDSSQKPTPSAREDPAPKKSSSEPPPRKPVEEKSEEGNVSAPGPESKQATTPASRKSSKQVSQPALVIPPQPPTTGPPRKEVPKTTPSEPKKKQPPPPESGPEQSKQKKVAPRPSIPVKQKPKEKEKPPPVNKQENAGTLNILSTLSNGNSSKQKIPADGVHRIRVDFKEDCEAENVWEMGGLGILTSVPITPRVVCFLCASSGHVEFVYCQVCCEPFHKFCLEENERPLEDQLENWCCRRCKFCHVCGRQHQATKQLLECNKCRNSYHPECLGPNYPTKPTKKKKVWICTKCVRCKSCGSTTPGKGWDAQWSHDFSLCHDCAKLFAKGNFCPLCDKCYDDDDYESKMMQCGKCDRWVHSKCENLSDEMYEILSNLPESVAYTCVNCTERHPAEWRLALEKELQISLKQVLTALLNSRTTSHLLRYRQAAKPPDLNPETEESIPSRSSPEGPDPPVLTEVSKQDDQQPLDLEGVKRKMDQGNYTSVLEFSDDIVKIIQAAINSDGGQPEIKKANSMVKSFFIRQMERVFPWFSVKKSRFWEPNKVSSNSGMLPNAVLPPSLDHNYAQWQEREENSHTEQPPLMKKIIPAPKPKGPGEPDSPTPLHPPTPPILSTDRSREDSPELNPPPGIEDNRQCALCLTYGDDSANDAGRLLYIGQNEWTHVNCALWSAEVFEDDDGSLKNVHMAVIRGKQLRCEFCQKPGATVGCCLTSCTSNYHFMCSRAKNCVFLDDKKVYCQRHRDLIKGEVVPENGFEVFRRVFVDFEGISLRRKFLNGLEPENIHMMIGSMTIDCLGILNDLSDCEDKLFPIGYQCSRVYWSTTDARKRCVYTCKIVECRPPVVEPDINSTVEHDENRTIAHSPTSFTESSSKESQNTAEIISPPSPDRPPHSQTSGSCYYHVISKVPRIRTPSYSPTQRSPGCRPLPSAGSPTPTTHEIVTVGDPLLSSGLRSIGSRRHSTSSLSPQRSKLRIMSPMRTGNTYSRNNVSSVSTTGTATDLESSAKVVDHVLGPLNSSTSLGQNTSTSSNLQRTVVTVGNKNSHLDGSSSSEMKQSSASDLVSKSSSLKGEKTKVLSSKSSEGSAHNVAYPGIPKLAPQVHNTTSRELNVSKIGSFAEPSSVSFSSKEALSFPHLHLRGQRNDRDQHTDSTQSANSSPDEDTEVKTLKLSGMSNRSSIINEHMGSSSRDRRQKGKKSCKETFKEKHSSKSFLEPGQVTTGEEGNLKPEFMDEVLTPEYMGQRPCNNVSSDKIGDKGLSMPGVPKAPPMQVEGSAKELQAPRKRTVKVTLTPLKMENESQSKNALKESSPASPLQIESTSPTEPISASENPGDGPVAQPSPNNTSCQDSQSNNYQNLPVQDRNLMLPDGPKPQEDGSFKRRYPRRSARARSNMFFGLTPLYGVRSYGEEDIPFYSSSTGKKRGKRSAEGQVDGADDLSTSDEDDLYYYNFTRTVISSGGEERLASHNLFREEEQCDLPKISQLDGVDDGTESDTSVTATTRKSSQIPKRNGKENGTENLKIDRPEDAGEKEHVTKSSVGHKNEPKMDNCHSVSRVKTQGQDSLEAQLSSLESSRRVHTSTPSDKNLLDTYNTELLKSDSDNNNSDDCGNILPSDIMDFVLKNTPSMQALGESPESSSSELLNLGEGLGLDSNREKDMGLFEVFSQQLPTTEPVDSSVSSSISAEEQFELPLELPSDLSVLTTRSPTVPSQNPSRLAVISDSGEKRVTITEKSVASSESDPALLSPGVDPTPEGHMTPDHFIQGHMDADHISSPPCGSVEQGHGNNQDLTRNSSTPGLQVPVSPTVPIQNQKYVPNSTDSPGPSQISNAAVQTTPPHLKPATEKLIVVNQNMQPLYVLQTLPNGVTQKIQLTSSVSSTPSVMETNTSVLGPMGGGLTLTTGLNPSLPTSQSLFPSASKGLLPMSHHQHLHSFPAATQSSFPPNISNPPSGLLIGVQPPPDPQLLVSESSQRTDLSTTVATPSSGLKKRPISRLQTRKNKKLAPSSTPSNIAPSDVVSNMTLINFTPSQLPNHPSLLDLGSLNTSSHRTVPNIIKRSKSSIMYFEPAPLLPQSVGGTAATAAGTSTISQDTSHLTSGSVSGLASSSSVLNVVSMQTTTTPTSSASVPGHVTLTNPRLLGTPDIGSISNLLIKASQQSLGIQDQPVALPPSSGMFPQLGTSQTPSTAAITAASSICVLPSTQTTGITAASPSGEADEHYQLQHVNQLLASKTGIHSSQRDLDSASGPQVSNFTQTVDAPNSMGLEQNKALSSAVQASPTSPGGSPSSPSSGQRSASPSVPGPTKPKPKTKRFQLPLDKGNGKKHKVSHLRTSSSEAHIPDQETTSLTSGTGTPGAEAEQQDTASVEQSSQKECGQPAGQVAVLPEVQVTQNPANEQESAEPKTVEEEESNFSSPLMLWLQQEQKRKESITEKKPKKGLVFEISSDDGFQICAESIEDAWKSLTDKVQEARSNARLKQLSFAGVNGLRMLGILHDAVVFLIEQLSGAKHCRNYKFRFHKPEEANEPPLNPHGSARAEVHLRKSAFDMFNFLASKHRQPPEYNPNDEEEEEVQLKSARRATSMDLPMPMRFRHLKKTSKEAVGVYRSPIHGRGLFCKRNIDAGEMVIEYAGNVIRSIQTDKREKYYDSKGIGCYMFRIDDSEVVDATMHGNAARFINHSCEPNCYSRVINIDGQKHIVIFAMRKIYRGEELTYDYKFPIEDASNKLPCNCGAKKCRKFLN
Compound,outcome,Potency
FC(F)(F)Oc1ccc(OCCCN2CCC(C(c3ccccc3)c3ccccc3)CC2)cc1,"inactive; no saturation, 12%inh at 2mm",
N#Cc1ccc(COCCN2CCC(C(O)(c3ccccc3)c3ccccc3)CC2)cc1,"inactive; no saturation, 50% inh at 1mm",
OC(c1ccccc1)(c1ccccc1)C1CCN(CCCOc2ccc(C(F)(F)F)cc2)CC1,,52 µM (active)
c1ccc(OCCCN2CCC(=C(c3ccccc3)c3ccccc3)CC2)cc1,"inactive; no saturation, 42% inh at 2mm",
OC(c1ccccc1)(c1ccccc1)C1CCN(CCCOc2ccc(-n3ccnn3)cc2)CC1,,29 µM (active)
N#Cc1ccc(OCCCN2CCC(C(O)(c3ccccc3)C(F)(F)F)CC2)cc1 (centres undefined),,31 µM (active)
O=C(O)c1ccc(OCCCN2CCC(C(O)(c3ccccc3)c3ccccc3)CC2)cc1,"inactive; no saturation, 34% inh. at 1mm",
N#Cc1ccc(OCCCN2CCC(C(O)(c3ccccc3)c3ccccc3)CC2)cc1F,,26.5 µM (active)
Cc1ccc(OCCCN2CCC(=C(c3ccccc3)c3ccccc3)CC2)cc1,"inactive; no saturation, 25% inh at 2mm",
FC(F)(F)c1ccc(OCCCN2CCC(=C(c3ccccc3)c3ccccc3)CC2)cc1,"inactive; no saturation, 25% inh at 2mm",
OC(c1ccccc1)(c1ccccc1)C1CCN(CCCOc2ccc(-c3nn[nH]n3)cc2)CC1,"inactive; interference with assay at higher dose, inactive up to 100 um",
NCc1ccc(OCCCN2CCC(C(O)(c3ccccc3)c3ccccc3)CC2)cc1,,7.6 µM (active)
FC(F)(F)Oc1ccc(OCCCN2CCC(=C(c3ccccc3)c3ccccc3)CC2)cc1,"inactive; no saturation, 12%inh at 2mm",
COc1ccccc1C(=O)Nc1ccnn1C1CCN(CC2CCCCC2)CC1,,42 µM (active)
[N-]=[N+]=Nc1ccc(OCCCN2CCC(C(O)(c3ccccc3)c3ccccc3)CC2)cc1,,58 µM (active)
CC(C)(C(=O)O)c1ccc(C(O)CCCN2CCC(C(O)(c3ccccc3)c3ccccc3)CC2)cc1 (centres undefined),inactive; no activity up to 2 mm,
FC(F)(F)c1ccc(OCCCN2CCC(C(c3ccccc3)c3ccccc3)CC2)cc1,"inactive; no saturation, 36% inh at 2mm",
Nc1ccc(OCCCN2CCC(C(O)(c3ccccc3)c3ccccc3)CC2)cc1,,60.5 µM (active)
CC(C)c1ccc(OCCCN2CCC(=C(c3ccccc3)c3ccccc3)CC2)cc1,"inactive; no saturation, 15% inh at 1mm",
